Data on 53 molecules can be found in PubChem BioAssay AID463173 (ICCB-Longwood Screening Facility, Harvard Medical School, 2010).

About 1,700 (3.3%) of roughly 52,000 compounds were called active. This is one part of a sample in which actives are shown more often than they occur. Rule as the data show it: active = survival mostly below about 52% (no sharp cut-off); inactive = mostly above about 56%.

The assay concerns Wild type. The experiment in a line: S. aureus survival, RN4220 and DeltatarO strains – OD600, teichoic acid synthesis inhibitors, primary screen (AID 463173). Particulars: S. aureus RN4220 wild type/DeltatarO growth, OD600, 18 h, hits give low values, screened at 18.75 µg/mL (by protocol).
Take `COc1ccc(-c2cc(C(F)(F)F)nc(-n3nc(C(F)(F)F)cc3C)n2)cc1`: the survival is 50% (inactive).

As to `CCOC(=O)c1c(C)[nH]c(C)c1S(=O)(=O)NCC(=O)Nc1cc(C)ccc1OC`, the survival was 75% (inactive).

As to `CCN(C(=O)CSc1nc(-c2ccc(C(C)C)cc2)no1)c1cccc(C)c1`, the survival was 72% (inactive).

For the molecule `COC(=O)c1ccc(Cn2nc(-c3ccc(C)cc3)ccc2=O)cc1`, the survival is 145% (inactive). On to `Cc1cccn2c(=O)cc(COc3ccc(NC(=O)c4cccc(F)c4)cc3)nc12`, for which the survival is -1% (active).

In the case of `CC(Oc1ccc(F)cc1)C(=O)N1CCC(c2nc3ccccc3s2)CC1` (stereo not drawn), the survival is 80% (inactive). With `Cc1cc(-c2ccccc2)n2nc(-c3cccc(Br)c3)cc2n1`, the survival was 55% (inactive). Take `O=C(NC1CCCCC1)c1ccc(Cn2c(SCc3ccc(F)cc3)nc3cccnc32)cc1`: the survival was 0% (active). `CCCNC(=O)Cn1nc(-c2ccc(OC)cc2)c2cnc3ccc(F)cc3c21`: the survival is 73% (inactive).

`CCOc1ccc(CCNC(=O)Cn2c(C)c3cnn(-c4ccccc4)c(=O)c3c2C)cc1`: the survival was 95% (inactive).

Consider `CCOC(=O)c1cnc2ccc(Cl)cc2c1Nc1ccc(OCC)cc1`, for which the survival was -3% (active). Consider `O=C(Nc1ccccc1C(F)(F)F)N1CC=C(c2c[nH]c3ccccc23)CC1`, for which the survival is 127% (inactive). Regarding `CCc1nc2ccccc2n1CCO`, the survival is 101% (inactive). The figure for `COc1cc(C(=O)N2CCC(c3ccncc3)CC2)cc(OC)c1OC` is 78% (inactive); for `O=C(c1nc(-c2ccc(Cl)cc2)n2c1CCCCC2)N1CCN(c2ccccc2F)CC1` it is 68% (inactive). Then `Cc1cc(C)cc(NC(=O)Cn2nnc(C(=O)NCc3ccccc3Cl)c2N)c1`, with 77% (inactive). `CC1CCN(c2ccc(-c3cccc(NS(=O)(=O)c4ccc(Cl)s4)c3)nn2)CC1`: the survival is 71% (inactive). On to `O=C(NCc1ccc2c(c1)CCN2C(=O)c1ccccc1)c1cc2ccccc2[nH]1`, for which the survival is 1% (active). Regarding `CCOC(=O)c1c(C)n(-c2ccccc2)c2ccc(OC(=O)c3ccccc3)cc12`, the survival is 0% (active). The figure for `Cc1ccc(-c2nn(CC(=O)NC3CCCCC3)c3c2cnc2ccccc23)cc1` is 75% (inactive); for `CC(=O)N(Cc1cccnc1)c1nc2c(C)c(C)ccc2s1` it is 71% (inactive). `Cc1ccc(CN2c3ccccc3-c3nc(SCC(=O)NCc4ccccc4)ncc3S2(=O)=O)cc1`: the survival is -1% (active). In the case of `CCCCNc1nc(Oc2ccc(=O)n(C)n2)nc(N(C)C)n1`, the survival is 83% (inactive). As to `COc1ccc(CN(CCN)C2CC(C)N(C)CC2C)cc1` (stereo not drawn), the survival is 105% (inactive). Regarding `COc1ccc(/C=C/C(=O)Nc2ccc3nc4c(c(Nc5ccccc5OC)c3c2)CCCC4)cc1`, the survival was 93% (inactive). Turning to `CCOC(=O)c1c(Nc2cc(C)cc(C)c2)nnc(-c2ccccc2)c1-c1ccccc1`, the survival was 38% (inactive). For `N=c1n(CCN2CCCCC2)c2ccccc2n1CC(O)COc1ccccc1` (stereo not drawn), the survival is 144% (inactive).

For the molecule `CCOc1ccccc1N(C)C(=O)Cn1cnc2onc(-c3ccc(F)cc3)c2c1=O`, the survival is 90% (inactive).

With `CCCc1ccc(OCC(=O)Nc2sc3c(c2C(=O)OC)CCCCC3)cc1`, the survival is 43% (inactive). On to `Cc1ccc2[nH]c3c(=O)n(CC(=O)N(C)Cc4ccccc4)ncc3c2c1`, for which the survival is -3% (active).

In the case of `Cc1ccc(CNC(=O)c2ccc3c(O)c(S(=O)(=O)c4ccccc4)c(=O)[nH]c3c2)cc1`, the survival is 83% (inactive). Consider `CCCN(CCC)CCNC(=O)C1CCN(c2nc3ccc(CC)cc3s2)CC1`, for which the survival is 67% (inactive).

On to `NC(=O)CSc1ncc2c(n1)-c1ccccc1N(Cc1cccc(F)c1)S2(=O)=O`, for which the survival is 73% (inactive). Regarding `Oc1ccc(Cl)cc1C1=Nc2ccccc2N=C(c2cccc(Br)c2)C1`, the survival is 137% (inactive). On to `Cc1ccc(C(=O)Nc2nc(-c3nnn(-c4cccc(Cl)c4C)c3C)ns2)cc1C`, for which the survival is 136% (inactive). Then `COc1ccc2c(c1)-c1nc(NC(=O)c3cc(Cl)ccc3OC)sc1CC2`, with 74% (inactive); and `CCCn1c2ccccc2c2cnn(CC(=O)N3CCN(c4ccccc4F)CC3)c(=O)c21`, with -6% (active); and `CCCCN(CC)CCCNC(=O)c1c(C)oc2ncnc(N3CCOCC3)c12`, with 14% (active).

Take `Nc1ccc(N2CCOCC2)c(N)c1`: the survival was 113% (inactive).

For `COc1cccc(CNC(=O)CN2C(=O)COc3ccc(S(=O)(=O)Nc4ccccc4)cc32)c1`, the survival was 73% (inactive). In the case of `O=C(Nn1c(Cc2ccccc2)nc2ccccc2c1=O)c1ccco1`, the survival was 107% (inactive). On to `CS(=O)(=O)CCC(C(=O)Nc1cccc(C(F)(F)F)c1)N1Cc2ccccc2C1=O` (stereo not drawn), for which the survival was -1% (active).

Regarding `Cc1ccc(-c2nnc3c4ccccc4c(-c4ccccc4)nn23)cc1`, the survival was 123% (inactive).

Turning to `CCOC(=O)C1CCCN(C(=O)c2ccc(OCC)cc2)C1` (stereo not drawn), the survival is 117% (inactive). In the case of `COc1ccc(Nc2nc(-c3ccc(C)cc3)nc3ccccc23)c(OC)c1`, the survival was 70% (inactive). Consider `Cc1cccc(C(=O)NCCc2nc3ccccc3n2CCC(C)C)c1`, for which the survival is 116% (inactive).

On to `CCOc1ccc(NS(=O)(=O)c2ccc3[nH]cc(C(=O)NCc4ccccc4)c(=O)c3c2)cc1`, for which the survival is 74% (inactive).

As to `CCOC(=O)c1nc(Nc2cccc(C)c2)c2ccccc2n1`, the survival was 83% (inactive). On to `CCOC(=O)N1CCN(c2ncnc3c2cnn3-c2ccccc2)CC1`, for which the survival is 112% (inactive). With `COc1ccccc1CNc1nccn(-c2ccc(F)cc2)c1=O`, the survival was 76% (inactive). Take `Cc1cccc(Nc2nc(-c3ccccc3)nc3ccccc23)c1`: the survival is -1% (active). Then `CCOc1ccc(C(=O)Nc2cccc(C(=O)OCc3cc(=O)n4cc(C)sc4n3)c2)cc1`, with 81% (inactive); and `Cc1ccc(-n2ncc(C(=O)NCc3cccs3)c2C2CCN(C(=O)OC(C)(C)C)CC2)cc1C`, with 90% (inactive).
